# Experimental data taken from PubChem BioAssay (EPA / NIEHS).
# Records with an inconclusive call do not appear. Active and inactive are the calls of the source. The calls were made as follows, unless noted: active = hit-call score of the fitted dose curve at least 0.9, where 1 is the maximum; inactive = score below 0.9.
# Assays:
# [1] = ACEA_ER_80hr: ACEA Biosciences xCELLigence Real-Time Cell Analysis on Estrogen Receptor Agonism for Proliferation (AID 2282667; active = hit-call score of the fitted dose curve at least 0.9, where 1 is the maximum); conditions: T47D proliferation, impedance (xCELLigence), 80 h
# In short: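 Impedance readout (RT-CES) of T47D proliferation at 80 h post-dose; gain of signal vs DMSO baseline. Compounds: 8 conc, 1:4 serial, top 100 uM final, ≤0.5% DMSO; biological duplicate.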
# [2] = biological target: CCAAT/enhancer-binding protein beta (Homo sapiens) (UniProt P17676); experiment: ATG_C_EBP_CIS: Attagene CIS-FACTORIAL HepG2 Assay for human CCAAT/Enhancer Binding Protein (C/EBP) beta (AID 2282927); conditions: HepG2 Attagene cis-factorial transcription factor reporter; actives raise or lower the signal
# In short: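 HepG2, transient MRTU transfection, 24 h treatment. RT-PCR plus CE fluorescence; DMSO negative control, bidirectional fit.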
# [3] = ATG_CMV_CIS: Attagene CIS-FACTORIAL HepG2 Assay for human CMV (Internal Marker) (AID 2282928); conditions: HepG2 CMV promoter reporter, transcription factor profiling; actives raise or lower the signal;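 also: endpoint acts as a background internal control marker rather than a target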
# In short: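 Cell system: HepG2, transiently transfected multiple reporter units under cis promoters. Exposure: 24 h. Detection: RT-PCR, FAM labeling, HpaI digestion, capillary electrophoresis. Analysis: bidirectional, DMSO baseline.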
# [4] = ATG_DR4_LXR_CIS: Attagene CIS-FACTORIAL HepG2 Assay for human Liver X Receptor (LXR), DR4 submotif (AID 2282929); conditions: HepG2 Attagene DR4 cis-reporter, mRNA transcription; actives raise or lower the signal
# In short: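 The endpoint is DR4-element-driven reporter transcripts after 24 h chemical exposure of transfected HepG2 cells. These were measured via RT-PCR and capillary electrophoresis, and gain or loss of signal was fitted relative to DMSO controls.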
# [5] = biological target: Aryl hydrocarbon receptor (Homo sapiens) (UniProt P35869); experiment: ATG_Ahr_CIS: Attagene CIS-FACTORIAL HepG2 Assay for human Aryl Hydrocarbon Receptor (Ahr) (AID 2282930); conditions: HepG2 AhR cis-factorial reporter transcription; actives raise or lower the signal
# In short: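 Endogenous factor activity is tracked through cis-promoter reporter units transfected into HepG2 cells. Transcript levels at 24 h are read by fluorescent RT-PCR and capillary electrophoresis, with activity in either direction scored relative to DMSO.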
# [6] = ATG_AP_1_CIS: Attagene CIS-FACTORIAL HepG2 Assay for human Activator Protein 1 (AP-1) (AID 2282931); conditions: HepG2 Attagene cis-factorial AP-1 reporter mRNA; actives raise or lower the signal
# In short: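 Readout is reporter transcript level from endogenous transcription factor activity, quantified by RT-PCR with fluorescent primer extension and capillary electrophoresis. Transiently transfected HepG2 cells, 24 h exposure. Curves fitted both directions versus DMSO.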
# [7] = ATG_AP_2_CIS: Attagene CIS-FACTORIAL HepG2 Assay for human Activator Protein 2 (AP-2) (AID 2282932); conditions: HepG2 AP-2 cis-reporter, Attagene transcription factor profiling; actives raise or lower the signal
# In short: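 HepG2 cells transiently transfected with cis-element reporter units and exposed for 24 h. Reporter mRNA measured by RT-PCR, FAM labelling, HpaI digestion and capillary electrophoresis. Changes in either direction fitted relative to DMSO.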
# [8] = ATG_BRE_CIS: Attagene CIS-FACTORIAL HepG2 Assay for human Bone Morphogenetic Protein (BMP) Response Element (BRE) (AID 2282933); conditions: HepG2 BMP response element reporter, Attagene transcription factor profiling; actives raise or lower the signal
# In short: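 Endogenous transcription factor activity at a BMP response element was monitored in transfected HepG2 cells 24 h after dosing. Fluorescent RT-PCR products were resolved by capillary electrophoresis, and activity was fitted in both directions versus DMSO.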
# [9] = biological target: Retinoic acid receptor alpha (Homo sapiens) (UniProt P10276); experiment: ATG_DR5_RAR_CIS: Attagene CIS-FACTORIAL HepG2 Assay for human Retinoic Acid Receptor Alpha (RARE), DR5 submotif (AID 2282934); conditions: HepG2 Attagene cis-factorial RARE DR5 reporter, mRNA; actives raise or lower the signal;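 as to AC50: reporter responds to endogenous RAR alpha beta and gamma in HepG2 not RARA alone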
# In short: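 After 24 h of chemical exposure, transiently transfected HepG2 cells were lysed for total RNA; the DR5-regulated reporter transcript was quantified via RT-PCR and capillary electrophoresis, with activity fitted bidirectionally against DMSO.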
# [10] = biological target: Transcription factor E2F1 (Homo sapiens) (UniProt Q01094); experiment: ATG_E2F_CIS: Attagene CIS-FACTORIAL HepG2 Assay for human E2F Transcription Factor 1 (AID 2282935); conditions: HepG2 Attagene cis-reporter, E2F reporter RNA transcripts; actives raise or lower the signal
# In short: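 Endogenous E2F1 activity read through cis-promoter reporter units transfected into HepG2. After 24 h compound treatment, reporter mRNA measured by RT-PCR, HpaI digestion and capillary electrophoresis. Bidirectional fit versus DMSO.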
# [11] = ATG_E_Box_CIS: Attagene CIS-FACTORIAL HepG2 Assay for human Enhancer Box (E-box) (AID 2282936); conditions: HepG2 E-box cis-reporter transcription, actives raise or lower the signal
# In short: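 HepG2 cells transiently transfected with multiplexed cis-element reporter units, dosed 24 h; reporter mRNA quantified by RT-PCR, 6-FAM labelling, HpaI digestion and capillary electrophoresis. E-box (USF1) signal fitted bidirectionally vs DMSO.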
# [12] = ATG_M_61_CIS: Attagene CIS-FACTORIAL HepG2 Assay for M61 Transcription Factor (Internal Marker) (AID 2282937); conditions: HepG2 Attagene CIS-FACTORIAL M61 internal marker reporter; actives raise or lower the signal
# In short: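 Readout is reporter mRNA by RT-PCR, fluorescent primer extension and capillary electrophoresis, with gain or loss fitted relative to DMSO. Transfected HepG2 cells carrying endogenous-TF-driven cis reporters were exposed to chemicals for 24 hours.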
# [13] = ATG_EGR_CIS: Attagene CIS-FACTORIAL HepG2 Assay for human Early Growth Response 1 (EGR1) (AID 2282938); conditions: HepG2 Attagene CIS-FACTORIAL EGR reporter mRNA; actives raise or lower the signal
# In short: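 After 24 h compound exposure, RNA from reporter-transfected HepG2 cells was reverse-transcribed, PCR-amplified, fluorescently labelled and resolved by capillary electrophoresis. EGR1 reporter transcript changes, up or down, were fitted against DMSO, reflecting endogenous transcription-factor activity.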
# [14] = ATG_M_19_CIS: Attagene CIS-FACTORIAL HepG2 Assay for M19 Transcription Factor (Internal Marker) (AID 2282939); conditions: HepG2 Attagene CIS-FACTORIAL M19 internal marker reporter; actives raise or lower the signal
# In short: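 Background-control endpoint from a multiplexed HepG2 reporter panel. Cells carrying cis-regulated reporter constructs are treated 24 h, then reporter transcripts are amplified, fluorescently labelled and sized by capillary electrophoresis. DMSO defines baseline.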
# [15] = ATG_ERE_CIS: Attagene CIS-FACTORIAL HepG2 Assay for Estrogen Response Element (ERE) (AID 2282940); conditions: HepG2 ERE cis-reporter, Attagene RNA transcript; actives raise or lower the signal
# In short: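 Cells used were human hepatoma HepG2, transfected with multiple reporter transcription units under cis-regulatory promoters. Reporter mRNA, read 24 h post-dosing via fluorescent RT-PCR products on capillary electrophoresis, was fitted bidirectionally relative to DMSO.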
# [16] = ATG_Ets_CIS: Attagene CIS-FACTORIAL HepG2 Assay for human Erythroblast Transformation Specific (ETS) (AID 2282941); conditions: HepG2 ETS cis-reporter transcription, actives raise or lower the signal
# In short: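 After transient cis-reporter transfection, HepG2 cells receive test chemical for 24 h. Reporter mRNA levels, measured by RT-PCR and capillary electrophoresis fluorescence, are analysed bidirectionally relative to the DMSO baseline.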
# [17] = biological target: Hepatocyte nuclear factor 3-beta (Homo sapiens) (UniProt Q9Y261); experiment: ATG_FoxA2_CIS: Attagene CIS-FACTORIAL HepG2 Assay for human Forkhead box A2 (FOXA2) (AID 2282942); conditions: HepG2 cis-reporter transcription factor activity, 24 h; actives raise or lower the signal
# In short: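 Endogenous transcription factor activity is captured via cis-element-driven reporter transcripts in transfected HepG2. Total RNA taken at 24 h post-dosing; labelled RT-PCR products resolved by capillary electrophoresis. Gain or loss fitted versus DMSO.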
# [18] = ATG_FoxO_CIS: Attagene CIS-FACTORIAL HepG2 Assay for human Forkhead box O (FoxO) (AID 2282943); conditions: HepG2 Attagene cis-reporter, FoxO element, mRNA; actives raise or lower the signal
# In short: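 Transfected HepG2 reporter cells exposed to test chemical for 24 h; reporter RNA measured by reverse transcription, PCR and fluorescent capillary electrophoresis; curves fitted for increases and decreases against DMSO.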
# [19] = ATG_GATA_CIS: Attagene CIS-FACTORIAL HepG2 Assay for human GATA Binding Protein (AID 2282944); conditions: HepG2 GATA cis-element reporter, Attagene multiplex mRNA; actives raise or lower the signal
# In short: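 Endogenous transcription factor activity was captured through cis-promoter-driven reporters in transfected HepG2 cells. After 24 h exposure, reporter transcripts were quantified by RT-PCR with fluorescent capillary electrophoresis, and responses fitted both directions against DMSO.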
# [20] = ATG_CRE_CIS: Attagene CIS-FACTORIAL HepG2 Assay for human cAMP Responsive Element (CRE) binding protein 3 (AID 2282926); conditions: HepG2 CRE cis-reporter, Attagene multiplexed mRNA; actives raise or lower the signal
# In short: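 Endogenous CRE-binding activity in HepG2 is reported through a cis-regulated transfected reporter. Following a day of exposure, mRNA levels are determined by reverse transcription PCR and fluorescent fragment analysis; fits run in both directions versus DMSO.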
# Sequence of Hepatocyte nuclear factor 3-beta (Homo sapiens) (Q9Y261 whole entry, looked up): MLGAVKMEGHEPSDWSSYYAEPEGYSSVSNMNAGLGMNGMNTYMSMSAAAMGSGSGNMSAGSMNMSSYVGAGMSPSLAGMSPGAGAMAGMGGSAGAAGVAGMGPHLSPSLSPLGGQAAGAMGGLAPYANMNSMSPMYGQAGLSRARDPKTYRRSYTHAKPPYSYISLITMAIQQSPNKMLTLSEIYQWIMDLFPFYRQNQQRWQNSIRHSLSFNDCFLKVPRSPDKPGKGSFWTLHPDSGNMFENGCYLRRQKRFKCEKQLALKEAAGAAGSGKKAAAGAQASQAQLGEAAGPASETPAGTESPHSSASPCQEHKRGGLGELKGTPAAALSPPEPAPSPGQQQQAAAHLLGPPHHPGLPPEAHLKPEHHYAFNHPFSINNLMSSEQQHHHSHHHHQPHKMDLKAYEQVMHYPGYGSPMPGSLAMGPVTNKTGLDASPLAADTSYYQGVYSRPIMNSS
# Sequence of CCAAT/enhancer-binding protein beta (Homo sapiens) (P17676 whole entry, looked up): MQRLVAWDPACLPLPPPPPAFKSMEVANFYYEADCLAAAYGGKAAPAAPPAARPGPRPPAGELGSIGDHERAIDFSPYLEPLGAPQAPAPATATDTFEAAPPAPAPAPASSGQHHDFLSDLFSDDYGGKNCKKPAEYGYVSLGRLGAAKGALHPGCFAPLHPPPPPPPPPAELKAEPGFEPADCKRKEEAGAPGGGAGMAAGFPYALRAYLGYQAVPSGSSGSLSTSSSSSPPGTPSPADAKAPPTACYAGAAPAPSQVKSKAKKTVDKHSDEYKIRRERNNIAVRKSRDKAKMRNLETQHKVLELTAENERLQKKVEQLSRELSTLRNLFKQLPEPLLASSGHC
# Sequence of Aryl hydrocarbon receptor (Homo sapiens) (P35869 whole entry, looked up): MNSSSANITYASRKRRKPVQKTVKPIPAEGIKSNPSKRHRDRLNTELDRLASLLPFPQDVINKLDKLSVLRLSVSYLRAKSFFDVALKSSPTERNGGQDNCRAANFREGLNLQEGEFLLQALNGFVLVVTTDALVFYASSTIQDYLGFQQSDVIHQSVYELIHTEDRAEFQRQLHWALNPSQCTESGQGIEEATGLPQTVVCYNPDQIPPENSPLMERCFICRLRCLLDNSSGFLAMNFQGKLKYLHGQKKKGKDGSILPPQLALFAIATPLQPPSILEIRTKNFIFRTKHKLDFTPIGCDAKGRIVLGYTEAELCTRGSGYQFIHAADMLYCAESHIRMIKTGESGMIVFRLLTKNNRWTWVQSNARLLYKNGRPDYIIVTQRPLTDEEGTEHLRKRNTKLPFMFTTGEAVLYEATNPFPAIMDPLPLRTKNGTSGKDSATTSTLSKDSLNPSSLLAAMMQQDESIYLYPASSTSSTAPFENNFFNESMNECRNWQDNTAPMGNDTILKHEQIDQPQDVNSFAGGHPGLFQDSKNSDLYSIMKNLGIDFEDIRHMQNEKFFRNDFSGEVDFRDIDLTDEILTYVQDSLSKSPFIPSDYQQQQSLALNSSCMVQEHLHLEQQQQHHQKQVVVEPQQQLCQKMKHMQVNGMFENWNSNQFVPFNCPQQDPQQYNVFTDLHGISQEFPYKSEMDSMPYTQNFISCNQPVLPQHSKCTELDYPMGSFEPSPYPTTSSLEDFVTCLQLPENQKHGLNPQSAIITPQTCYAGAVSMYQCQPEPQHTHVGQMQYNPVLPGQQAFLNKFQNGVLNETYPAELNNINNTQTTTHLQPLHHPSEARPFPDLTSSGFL
# Sequence of Retinoic acid receptor alpha (Homo sapiens) (P10276 whole entry, looked up): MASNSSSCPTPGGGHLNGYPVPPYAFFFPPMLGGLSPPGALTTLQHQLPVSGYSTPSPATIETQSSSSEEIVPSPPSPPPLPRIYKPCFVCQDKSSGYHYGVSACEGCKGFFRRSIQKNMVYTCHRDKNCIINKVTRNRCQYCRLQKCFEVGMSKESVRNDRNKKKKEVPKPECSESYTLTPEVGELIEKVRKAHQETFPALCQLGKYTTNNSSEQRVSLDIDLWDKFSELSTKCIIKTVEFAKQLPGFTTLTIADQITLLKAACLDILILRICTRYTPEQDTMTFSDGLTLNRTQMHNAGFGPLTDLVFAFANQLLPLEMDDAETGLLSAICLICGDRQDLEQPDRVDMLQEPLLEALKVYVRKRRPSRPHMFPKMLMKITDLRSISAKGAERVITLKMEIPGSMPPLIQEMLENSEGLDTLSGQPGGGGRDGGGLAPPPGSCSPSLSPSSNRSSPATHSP
# Sequence of Transcription factor E2F1 (Homo sapiens) (Q01094 whole entry, looked up): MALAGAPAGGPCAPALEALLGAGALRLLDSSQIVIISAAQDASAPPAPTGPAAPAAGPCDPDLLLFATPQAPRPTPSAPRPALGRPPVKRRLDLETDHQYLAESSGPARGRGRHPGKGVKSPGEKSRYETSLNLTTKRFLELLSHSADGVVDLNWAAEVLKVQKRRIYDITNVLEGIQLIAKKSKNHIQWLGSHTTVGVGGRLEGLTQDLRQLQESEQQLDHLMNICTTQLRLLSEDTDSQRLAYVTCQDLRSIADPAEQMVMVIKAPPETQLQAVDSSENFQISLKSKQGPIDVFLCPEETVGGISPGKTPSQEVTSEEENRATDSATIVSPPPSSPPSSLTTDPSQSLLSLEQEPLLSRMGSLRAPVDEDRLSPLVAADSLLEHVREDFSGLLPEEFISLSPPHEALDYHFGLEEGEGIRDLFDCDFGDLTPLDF
smiles,measurement,setting,value
Nc1ccc(C(=O)O)cc1,AC50,[1],50 µM (active)
same,outcome,[2],inactive
same,outcome,[3],inactive
same,outcome,[4],inactive
same,outcome,[5],inactive
same,outcome,[6],inactive
same,outcome,[7],inactive
same,outcome,[8],inactive
same,outcome,[9],inactive
same,outcome,[10],inactive
same,outcome,[11],inactive
same,outcome,[12],inactive
same,outcome,[13],inactive
same,outcome,[14],inactive
same,outcome,[15],inactive
same,outcome,[16],inactive
same,outcome,[17],inactive
same,outcome,[18],inactive
Fc1ccc(Br)cc1,outcome,[1],inactive
same,outcome,[2],inactive
same,outcome,[3],inactive
same,outcome,[4],inactive
same,outcome,[5],inactive
same,outcome,[6],inactive
same,outcome,[7],inactive
same,outcome,[8],inactive
same,outcome,[9],inactive
same,outcome,[10],inactive
same,outcome,[11],inactive
same,outcome,[12],inactive
same,outcome,[14],inactive
same,AC50,[15],21.1 µM (active)
same,outcome,[17],inactive
same,outcome,[18],inactive
same,outcome,[19],inactive
CC1CCC(C(C)(C)S)C(=O)C1 (stereo not given),outcome,[1],inactive
same,outcome,[20],inactive
same,outcome,[2],inactive
same,outcome,[5],inactive
same,outcome,[6],inactive
same,outcome,[7],inactive
same,outcome,[8],inactive
same,outcome,[9],inactive
same,outcome,[10],inactive
same,outcome,[11],inactive
same,outcome,[13],inactive
same,outcome,[14],inactive
same,outcome,[16],inactive
same,outcome,[18],inactive
same,outcome,[19],inactive
C=C(C)C1CC=C(C)CC1 (stereo not given),outcome,[1],inactive
same,outcome,[2],inactive
same,outcome,[4],inactive
same,outcome,[5],inactive
same,outcome,[6],inactive
same,outcome,[7],inactive
same,outcome,[8],inactive
same,outcome,[10],inactive
same,outcome,[11],inactive
same,outcome,[12],inactive
same,outcome,[14],inactive
same,outcome,[15],inactive
same,outcome,[18],inactive
same,outcome,[19],inactive
O=C(Nc1ccccc1)c1cc(Cl)ccc1O,outcome,[1],inactive
same,AC50,[2],3.35 µM (active)
same,outcome,[3],inactive
same,AC50,[5],3.62 µM (active)
same,AC50,[6],2.84 µM (active)
same,outcome,[7],inactive
same,AC50,[8],3.15 µM (active)
same,AC50,[9],4.11 µM (active)
same,outcome,[10],inactive
same,outcome,[11],inactive
same,AC50,[13],6.36 µM (active)
same,outcome,[14],inactive
same,outcome,[17],inactive
same,AC50,[18],100 µM (active)
same,outcome,[19],inactive
CC(C)(CO)C(O)C(=O)NCCCO (stereo not given),outcome,[1],inactive
same,outcome,[2],inactive
same,outcome,[3],inactive
same,outcome,[4],inactive
same,outcome,[5],inactive
same,outcome,[6],inactive
same,outcome,[7],inactive
same,outcome,[8],inactive
same,outcome,[9],inactive
same,outcome,[10],inactive
same,outcome,[11],inactive
same,outcome,[13],inactive
same,outcome,[15],inactive
same,outcome,[16],inactive
same,outcome,[17],inactive
same,outcome,[18],inactive
CC(c1cc(C(C)(C)C)cc(C(C)(C)C)c1O)c1cc(C(C)(C)C)cc(C(C)(C)C)c1O,outcome,[1],inactive
same,outcome,[2],inactive
same,outcome,[3],inactive
same,outcome,[4],inactive
same,outcome,[5],inactive
same,outcome,[6],inactive
same,outcome,[7],inactive
same,outcome,[8],inactive
same,outcome,[9],inactive
same,outcome,[10],inactive
same,outcome,[11],inactive
same,outcome,[13],inactive
same,outcome,[15],inactive
same,outcome,[16],inactive
same,outcome,[17],inactive
same,outcome,[18],inactive
same,outcome,[19],inactive
O=C(O)CCC(=O)O,outcome,[1],inactive
same,outcome,[2],inactive
same,outcome,[3],inactive
same,outcome,[4],inactive
same,outcome,[5],inactive
same,outcome,[6],inactive
same,outcome,[7],inactive
same,outcome,[8],inactive
same,outcome,[9],inactive
same,outcome,[10],inactive
same,outcome,[11],inactive
same,outcome,[12],inactive
same,outcome,[13],inactive
same,outcome,[15],inactive
same,outcome,[16],inactive
same,outcome,[17],inactive
same,outcome,[18],inactive
same,outcome,[19],inactive
